Measured potencies and affinities stand elsewhere.
Tests used:
[1] = tested on: Staphylococcus aureus; settings: Concentration 32 ug.mL-1;; ASSAY_TEST Inhibition of Bacterial Growth; detection method Absorption (OD600); MEDIA CAMHB; plate type 384well; NBS; CORNING #3640; time 18 hr
[2] = tested on: Escherichia coli; settings: Concentration 32 ug.mL-1;; ASSAY_TEST Inhibition of Bacterial Growth; detection method Absorption (OD600); MEDIA CAMHB; plate type 384well; NBS; CORNING #3640; time 18 hr

Structure (SMILES)	Inhibition [1] [%]	Inhibition [2] [%]
Cc1ccc(Oc2nccn3c(=O)n(CC(=O)Nc4ccccc4C(F)(F)F)nc23)cc1	6.18	0.58
CN(C(=O)Cn1nc2n(Cc3cccs3)c(=O)c3sccc3n2c1=O)c1ccccc1	-14.76	-16.81
CCOc1ccc(-n2ccn3c(SC(C)C(=O)Nc4ccc(OC)cc4)nnc3c2=O)cc1 (configuration not stated)	5.98	-5.92
Cc1nnc2c(S(=O)(=O)N(Cc3cc(F)cc(F)c3)c3cccc(F)c3)cccn12	8.19	-6.31
O=C(Cn1nc2c(N3CCOCC3)nccn2c1=O)NCc1ccc(F)cc1	19.72	0.87
COc1ccccc1NC(=O)Cn1nc2c(Oc3ccc(Cl)cc3)nccn2c1=O	6.15	-7.74
Cc1ccc(C)c(NC(=O)Cn2nc3n(C)c(=O)c4c(c(-c5ccccc5)cn4C)n3c2=O)c1	-4.46	-19.92
CCOC(=O)c1cccc(NC(=O)CSc2nnc3ccc(C(=O)Nc4cccc(F)c4)cn23)c1	5.02	-5.71
CCCCOc1ccc(-c2cc3c4nnc(SCC(=O)N(C)c5ccc(F)cc5)n4ccn3n2)cc1	-20.91	-5.6
Cc1ccc(NC(=O)Cn2nc3ccc(-c4ccc(C)c(C)c4)nn3c2=O)cc1	12.01	-5.02
CSc1cccc(NC(=O)Cn2nc3c(Sc4cccc(F)c4)nccn3c2=O)c1	2.75	-0.46
COc1ccc(N2CCN(C(=O)Cn3nc4c(Sc5cccc(C)c5)nccn4c3=O)CC2)cc1	0.43	-16.62
COc1ccc(-c2cc3c4nnc(SCC(=O)Nc5ccc(OC)c(Cl)c5)n4ccn3n2)cc1	3.66	-2.1
Cc1ccccc1Oc1nccn2c(=O)n(CC(=O)Nc3cc(F)ccc3F)nc12	11.37	-2.39
COc1cccc(Oc2nccn3c(=O)n(CC(=O)NCc4ccc(SC)cc4)nc23)c1	10.98	2.64
O=C(Cn1nc2c(SC3CCCCC3)nccn2c1=O)N1CCN(c2ccccc2)CC1	2.31	0.18
O=C(Cn1nc2c(N3CCOCC3)nccn2c1=O)Nc1ccc2c(c1)OCO2	15.61	0.24
CCC(C)NC(=O)Cn1nc2ccc(SCc3ccc(Cl)cc3)nn2c1=O (configuration not stated)	7.31	-1.43
NC(=O)CSc1nnc2c(=O)n(-c3ccccc3)ccn12	9.05	0.29
COC(=O)c1ccc(CN(c2ccc(F)cc2)S(=O)(=O)c2cccn3c(C)nnc23)o1	11.5	-1.28
COC(=O)c1ccc(NC(=O)Cn2c(=O)c3nnc(C(C)C)n3c3ccccc32)cc1	8.86	0.09
COc1cc(OC)c(NC(=O)Cn2nc3ccc(Sc4ccc(C)cc4)nn3c2=O)cc1Cl	-4.96	-10.5
COc1ccccc1-n1ccn2c(SCc3ccccc3C)nnc2c1=O	16.46	-2.58
Cc1ccc(Cn2c(=O)c3ccc(C(=O)NC4CCCC4)cc3n3c(=O)n(CC#N)nc23)cc1	2.21	1.56

Structure (SMILES)	Inhibition [1] [%]	Inhibition [2] [%]
CSc1cccc(NC(=O)Cn2nc3c(N4CCCC4)nccn3c2=O)c1	-20.72	-10.95
COc1cc(NC(=O)Cn2nc3c4c5c(sc4ncn3c2=O)CCCC5)cc(OC)c1OC	7.91	-3.63
Cc1cccc(NC(=O)Cn2nc3c4cc(-c5ccc(Cl)cc5)nn4ccn3c2=O)c1	3.19	-7.53
COc1cc(OC)c(NC(=O)Cn2nc3c(Oc4ccc(C)cc4)nccn3c2=O)cc1Cl	4.71	-4.58
Cc1cccc(CN(c2cccc(F)c2)S(=O)(=O)c2ccc3nncn3c2)c1	-2.24	-9.18
CCCCc1ccc(NC(=O)CSc2nc3ccccc3n3c(CC)nnc23)cc1	10.38	-2.23
COc1ccc(NC(=O)CSc2nnc3c(=O)n(-c4ccccc4OC)ccn23)cc1Cl	16.85	-0.75
O=C(Cn1nc2c(SC3CCCCC3)nccn2c1=O)NCc1ccc(F)cc1	3.45	-3.55
Cc1cccc(NC(=O)Cn2nc3ccc(-c4ccc(Cl)cc4)nn3c2=O)c1C	5.25	-5.96
Cc1ccc(NC(=O)Cn2nc3ccc(-c4ccccc4)nn3c2=O)cc1	2.61	-12.45
CCOC(=O)C1CCN(c2nc3ccccc3n3c(=O)n(CC(=O)Nc4ccccc4F)nc23)CC1	2.72	-5.37
COc1ccc(N(Cc2ccc(C)cc2)S(=O)(=O)c2ccc3nnc(C)n3c2)cc1	-1.53	-8.35
Cc1cc(NC(=O)CSc2nc3ccccc3n3cnnc23)ccc1Br	13.29	3.15
CCC(Sc1nnc2c(=O)n(-c3ccc(C)c(C)c3)ccn12)C(=O)Nc1cc(OC)ccc1OC (configuration not stated)	-17.77	-11.35
O=C(CCc1nnc2c(N3CCCCC3)nc3ccccc3n12)NCc1ccc(Br)cc1	2.96	-5.93
Cc1cc(NC(=O)Cn2c(=O)c3nnc(C(C)C)n3c3ccccc32)ccc1Br	13.77	0
COc1ccc(-n2ccn3c(SCC(=O)N4CCN(c5ccccc5F)CC4)nnc3c2=O)cc1	7.08	-4.94
O=c1c2nnc(SCc3ccccc3Cl)n2ccn1-c1ccc(F)c(F)c1	11.5	-3.79
O=C(Cn1nc2c(Sc3cccc(F)c3)nccn2c1=O)N1CCN(c2ccccc2)CC1	1.07	1.18
Cc1ccc(CSc2nnc3c(=O)n(-c4ccc(Br)cc4)ccn23)cc1	13.68	-2.08
COc1ccccc1NC(=O)Cn1nc2c(SC3CCCCC3)nccn2c1=O	-13.71	-14.54
Cc1ccccc1Oc1nc2ccccc2n2c(=O)n(CC(=O)Nc3cccc(C(F)(F)F)c3)nc12	7.78	2.27
COc1ccc(-c2cc3c4nnc(SCC(=O)Nc5ccc(C)c(F)c5)n4ccn3n2)cc1	0.86	-1.39
Cc1ccc(-c2ccc3nn(CC(=O)N4CCN(c5ccc(F)cc5)CC4)c(=O)n3n2)cc1C	-6.93	-8.27

Structure (SMILES)	Inhibition [1] [%]	Inhibition [2] [%]
Cc1cc(C)cc(N(Cc2ccc(F)cc2)S(=O)(=O)c2cccn3c(C)nnc23)c1	-7.01	-9.2
COc1ccc(-c2cc3c4nn(CC(=O)Nc5ccc(C)c(C)c5)c(=O)n4ccn3n2)cc1	9.35	6.79
COc1cccc(CNC(=O)Cn2nc3c4cc(-c5cc(C)ccc5C)nn4ccn3c2=O)c1OC	2.74	-0.3
CCCNC(=O)Cn1nc2nc(Nc3ccc(F)cc3)ccn2c1=O	8.25	-13.63
Cc1cccc(NC(=O)CSc2nnc3c(=O)n(-c4ccccc4)ccn23)c1	7.18	-6.81
CCCn1c(=O)c2sccc2n2c(CCC(=O)NC(C)C34CC5CC(CC(C5)C3)C4)nnc12 (configuration not stated)	-5.57	-7.36
O=C(Cn1nc2c(N3CCN(c4ccccc4)CC3)nccn2c1=O)Nc1ccc2c(c1)OCO2	13.69	0.21
COCCCNC(=O)CSc1nnc2c(=O)n(Cc3ccccc3F)ccn12	-1.95	0.71
O=C(CSc1nnc2c3cc(-c4ccccc4)nn3ccn12)NCc1ccccc1Cl	-4.46	-7.31
COc1ccc(-c2cc3c4nn(CC(=O)NCc5ccccc5Cl)c(=O)n4ccn3n2)cc1	8.73	0.93
O=c1n(Cc2nc(-c3ccc(Cl)cc3)no2)nc2ccc(-c3ccccc3)nn12	1	-5.36
CCc1ccc(N(Cc2cccc(Cl)c2)S(=O)(=O)c2cccn3c(C)nnc23)cc1	10.13	-1.93
CCc1ccc(N(Cc2cccc(C)c2)S(=O)(=O)c2cccn3c(C)nnc23)cc1	-11.31	0.34
COc1ccc(-c2cc3c4nn(CC(=O)Nc5ccccc5OC)c(=O)n4ccn3n2)cc1	2.83	-1.9
O=C(Cn1nc2c(SCc3ccccc3)nccn2c1=O)NC1CCCCC1	7.46	-4.24
Cc1cc(C)c(C(=O)CSc2nnc3c(=O)n(-c4ccc(F)cc4)ccn23)cc1C	6.25	-5.27
CCc1ccccc1Sc1nccn2c(=O)n(CC(=O)Nc3ccc(Br)cc3)nc12	-9.89	1.96
CCc1nnc2c(S(=O)(=O)N(Cc3ccc(F)cc3)c3cccc(Cl)c3)cccn12	8.4	-8.07
CC(C)(C)S(=O)(=O)c1ccc2nn(CC(=O)Nc3ccc(Br)cc3)c(=O)n2n1	3.67	-5.05
CCc1cccc(NC(=O)Cn2nc3c(SCc4ccc(Cl)cc4)nccn3c2=O)c1	-8.25	-12.19
CCC(Sc1nnc2c(=O)n(-c3ccccc3)ccn12)C(=O)Nc1cc(F)ccc1F (configuration not stated)	6.45	-6.05
O=C(Cn1nc2c(Sc3ccccc3)nccn2c1=O)Nc1ccc(Br)cc1F	5.84	-2.08
CCc1nnc2c(=O)n(CC(=O)Nc3ccc(NC(C)=O)cc3)c3ccccc3n12	1.89	-3.04

Source: ChEMBL document CHEMBL4513146, “CO-ADD screening of Karazin Kharkiv National University (Ukraine) compounds”
